The structures appear in SMILES notation. About 8,600 (12%) of roughly 69,000 compounds showed an effect of 50% or more. Many of the other results were omitted from the sample, so strong results are more common in it than they were.

The assay has as its system Plasmodium berghei. Description: Screen against P. berghei liver stage (PbLuc), transformed with Luciferase, at 10uM. The assay is classed as functional, HepG2. To be noted: tested at 10 uM.
With `NC(=O)CN(Cc1ccc(Br)cc1)C(=O)c1ccncc1`, the INHIBITION is -9.51%.
On to `Cc1noc(C(C)N(C)Cc2ccco2)n1` (centres undefined), for which the INHIBITION is reported as -33.4%.
Then `CC(C)NC(=O)N1CCC2(CC1)CC[C@@]1(C(=O)N(C)C)CN(C)C[C@@H]21`, with 67.5%; and `Cn1ncc(Cl)c1C(=O)NCCN1CCC(O)(c2ccc(F)cc2)CC1`, with 6.3%; and `Cn1cc(NC(=O)N2CCCC2c2cccnc2)ccc1=O` (centres undefined), with -72.2%.
Then `N#Cc1ccccc1OCCN1CCCCC1Cn1cncn1` (centres undefined), with 6.56%; and `COCCC(C)NC(=O)N1CCSC(C)(C)C1` (centres undefined), with 48.3%.
With `CCc1nc(CN(C)CC(=O)NC(C)C)cs1`, the INHIBITION is recorded as 14.8%.
On to `COCCN(C)c1cnn(C)c(=O)c1Br`, for which the INHIBITION was 17.5%.
Consider `CC(C)(NS(C)(=O)=O)c1nc(-c2ccncc2)no1`, for which the INHIBITION is on record as 22%.
Consider `Cc1ccccc1C1CN(c2cnn(C)c(=O)c2Cl)CCO1` (centres undefined), for which the INHIBITION is listed as -3.35%.
On to `CN(C)CCN1CCN(C)C2(CCN(c3nccs3)CC2)C1=O`, for which the INHIBITION turned out to be 17.2%.
In the case of `CCNc1cc2c(nn1)CCN(C(=O)c1cc3cccc(C)c3o1)C2` it was 70.8%.
With `Cc1ccc(CN2C[C@@H]3CCCO[C@@H]3[C@H](NS(C)(=O)=O)C2)o1`, the INHIBITION was 46.6%.
Then `CN(Cc1nc(C2CC2)no1)C(=O)CN1CC(c2ccccc2)CC1=O` (centres undefined), with 3.96%; and `CN1CCC(n2nc(Cc3cccc(Cl)c3)nc2Cn2cnnn2)CC1`, with 15.7%; and `CC(=O)c1cc(C(=O)N2Cc3ccccc3OC3(CCOCC3)C2)cs1`, with -26.2%.
Consider `CN1C[C@@H](N)C[C@H]1C(=O)N1CCC(CCCc2ccccc2)CC1`, for which the INHIBITION was 55.9%.
`COC(=O)CCN(C)C(=O)c1ccc(-c2cscn2)cc1`: the INHIBITION came out at 67.3%.
Turning to `COC[C@]1(O)CCN(C2CCN(c3ccc(Cl)cc3)CC2)CC1(C)C`, the INHIBITION stood at 29.4%.
Take `CC(C)CS(=O)(=O)CCNc1ncccn1`: the INHIBITION is given as 10.3%.
Regarding `CN(Cc1cc(C(C)(C)C)n[nH]1)Cc1c[nH]nc1-c1ccc(F)cc1`, the INHIBITION is on record as 47.6%.
On to `Cn1cccc1C(=O)N1CCn2cc(CNC(=O)CC3CC3)nc2C1`, for which the INHIBITION amounted to 9.67%.
Then `Cc1nc(N2CCCC2)nc2c1CCN(Cc1nccn1C)CC2`, with 46.6%; and `COC(=O)NCC(=O)NCc1nn(-c2ccccc2)c2c1CCC2`, with 24.75%.
Then `CC(=O)N1N=C(c2cccs2)OC1C(=O)Nc1ccccc1` (centres undefined), with -4.32%; and `Cc1[nH]ncc1CCCNC(=O)N1CCOC(C)C1` (centres undefined), with -1.95%; and `Cc1cccc(CCC(=O)N2CCOCC2c2c(C)n[nH]c2C)c1` (centres undefined), with -2.53%.
Then `CN1CCO[C@@H]2CN(S(=O)(=O)c3ccc(F)cc3)CC[C@@H]2C1`, with 16.9%; and `CCO[C@H]1CC[C@H]2[C@H]1OCCN2C(=O)c1nn(C)c2ccccc12`, with 67.3%.
Take `Cc1cnc(-c2nc(O)c3c(n2)CN(C(=O)C2CC2)CC3)cn1`: the INHIBITION is listed as 9.98%.
Then `Cc1ccccc1CN1CCC2(COCc3cnc(N(C)C)nc32)C1` (centres undefined), with 21.8%; and `Cc1nc(CN2C[C@@H]3CN(C(=O)c4cnccn4)C[C@@H]3C2)cs1`, with -13.2%; and `Cc1cc(N(C)Cc2ncc[nH]2)nc(-c2cccnc2)n1`, with -18.5%.
For the compound `Cc1cccc(SC2CCN(C(=O)CCCn3cnnn3)CC2)c1`, the INHIBITION stood at 43.8%.
In the case of `CN1CCN([C@@H]2CCN(Cc3cccc(-n4cccn4)c3)C[C@H]2O)CC1` it was 22.9%; in that of `CCc1nnc2n1CCN(C(=O)c1cc3ccc(C)cc3[nH]1)C2`, 23.7%.
On to `O=C1CCCC2(CCN(C(=O)c3ccccn3)CC2)N1`, for which the INHIBITION is reported as 17.4%.
On to `Cn1ccnc1CN1CCC2(CC1)CCN(c1ccccc1)C2=O`, for which the INHIBITION worked out at 16.6%.
Then `CCN(CC)C(=O)CN1CCCC1c1nc(C)c2c(n1)N(C)C(=O)CC2` (centres undefined), with -0.55%; and `COc1ccc(C(=O)COc2coc(CN3CCSCC3)cc2=O)cc1`, with 15.1%; and `O=S(=O)(c1ccc(F)c(F)c1)n1cc(Cl)cn1`, with 42.1%.
In the case of `CN(C)C(=O)[C@H]1C[C@H]2OCC[C@H]2N(Cc2ccc3ccccc3n2)C1` it was 25.2%; in that of `Cc1cc(-c2cnc(NC3CCCC3)nc2-c2ccoc2)on1`, 41.2%.
Then `Cn1cc(C(=O)NCc2cn3c(n2)CN(CC2CCOCC2)CC3)cn1`, with 9.54%.
With `Nc1nccnc1C1CN(C(=O)c2ccc3c(c2)OCO3)CCO1` (centres undefined), the INHIBITION was 11.1%.
In the case of `CCC[C@H]1CN(S(C)(=O)=O)C[C@@H]1NC(=O)Cc1ccc(OC)cc1` it was -26.9%; in that of `O=c1occ(CN2CCCCCC2)c(O)c1CN1CCOCC1`, -28.7%.
In the case of `CCC(CC(=O)Nc1ccc2c(c1)CC(=O)N2)c1ccccc1` (centres undefined) it was 49.1%; in that of `CC(C)CCn1cc(C(C(=O)O)N2CCSCC2)cn1` (centres undefined), 17.6%.
In the case of `O=C(C1CCCC1)N1CC2(CCCN(C3COC3)C2)Cc2ccccc21` (centres undefined) it was -0.621%; in that of `NC(=O)NC(=O)C(c1ccccc1)N1CCN(Cc2ccc(Cl)s2)CC1` (centres undefined), 50.4%; in that of `Cc1nccc(C2CCCN(C(=O)c3cncnc3)C2)n1` (centres undefined), -38.3%.
Turning to `Fc1ccc2[nH]c3c(c2c1)CCN1C(c2ccccn2)N2CCC31CC2` (centres undefined), the INHIBITION worked out at -23.4%.
In the case of `Cc1noc(C)c1CN1CCC2(CCN(Cc3cccc(F)c3)CC2)C1` it was 60.2%.
`CCCN(CCC)C(=O)CN(C)C1CCc2ccccc21` (centres undefined): the INHIBITION is reported as 15.55%.
In the case of `O=C1COC2(CCN(Cc3cccnc3)CC2)CN1` it was 18.2%; in that of `O=C(Cc1ccc(F)cc1)NCCNc1cc(N2CCCC2)ncn1`, 31.7%; in that of `Cc1nc(C)c(C(=O)NCCn2nc3ccccn3c2=O)s1`, 4.283%.
Then `FC(F)CN1CCC(NCc2ccc(-n3cccn3)nc2)CC1`, with 48.2%.
For `O=C(Cc1ccccc1F)N1CCCCC1c1ccn2ccnc2n1` (centres undefined), the INHIBITION turned out to be 51.5%.
Turning to `c1cnc(N2CCOCC3(CN(Cc4ccsc4)CCO3)C2)nc1` (centres undefined), the INHIBITION was -47.5%.
Regarding `CC[C@@H]1N(Cc2ccncc2)CCC[C@]12CCC(=O)N2CCOC`, the INHIBITION is on record as 25.3%.
Then `N#CCCN1CC(O)CN(C(=O)c2cccc(C(F)(F)F)c2)CC1=O` (centres undefined), with 57%; and `Cn1ccc(C(=O)N2CCCC2c2cc(CCO)[nH]n2)n1` (centres undefined), with 28.69%; and `CO[C@H]1CN(S(=O)(=O)c2ccccc2F)C[C@@]12CCCO2`, with 3.48%.
Then `CCn1ncc(S(=O)(=O)N[C@@H]2CC[C@@H](n3ccnc3C)[C@@H]2O)c1C`, with 4.9%; and `Cc1cnc(C)c(N2CC[C@H](N3CCOCC3)[C@H](CCCO)C2)n1`, with -12.4%; and `Cc1cccc(CSc2nnc(C)n2CC(N)=O)c1`, with 57.7%.
For `CCc1[nH]c2c(CNC(=O)C3CCS(=O)(=O)CC3)cc(C)cc2c1C`, the INHIBITION is given as 48.5%.
In the case of `CCCC(=O)N1CCCN(C(=O)c2oc(C)nc2C)CC1` it was 80%.
In the case of `CCc1c(C)nc2n(c1=O)CC(C(=O)Nc1sccc1C(=O)OC)CS2` (centres undefined) it was -7.25%; in that of `CN(Cc1cnn(C)c1)C(=O)Nc1cccnc1-n1cccn1`, -24.9%; in that of `COc1ccc(CNC(=O)c2ccc(Cl)cc2F)cc1C(=O)O`, -8.55%.
As for `Cc1cnn(CC2CCCN2C(=O)c2cc(O)nc3ccccc23)c1` (centres undefined), the INHIBITION turned out to be -29.8%.
As for `O=C1CCN(C(=O)NCCCc2ccc(Cl)cc2Cl)CCN1`, the INHIBITION is recorded as -12.1%.
In the case of `O=C1NCCN1C1CCN(CCc2cccs2)CC1` it was 29.5%; in that of `Cc1ccc(NC2CCN(C(=O)C(C)n3cncn3)CC2)nn1` (centres undefined), -19.4%.
In the case of `CCC(C)(C)NC(=O)Cn1nnc(CN(C)C(=O)c2ccccc2)n1` it was 29.6%; in that of `c1cncc(CCc2nc(C3CC3)nn2-c2ccc3c(c2)OCCO3)c1`, 50.1%; in that of `COCCO[C@@H]1CCN(C(=O)c2ccnnc2)[C@H]1Cc1cnn(C)c1`, 53.4%.
For the compound `Cc1cccc(CN2CCc3ncnc(-c4ccsc4)c3CC2)n1`, the INHIBITION came to 53.2%.
Then `Cc1cccc(NC2CCN(C(=O)Nc3ccncc3)CC2)n1`, with 16.8%.
For `CCOCC1CN(Cc2ccsc2)Cc2cnn(C)c21` (centres undefined), the INHIBITION is listed as 36.2%.
Then `COCCN1CCC(NCc2ccc(C#N)cc2)C1` (centres undefined), with 57.4%; and `Cc1nc(C)n(CC2CCCN2CC(=O)N(C)Cc2ccc(C)o2)n1` (centres undefined), with 74.2%.
Then `N#CCSCCCN1CCC(C(=O)N2CCCCCC2)CC1`, with 51.8%.
On to `O=C(c1cc(Cn2ccc3ccccc32)[nH]n1)N1CCCCC1CO` (centres undefined), for which the INHIBITION was found to be 13%.
Then `Cc1nc(CN2C[C@@H]3CCCO[C@@H]3[C@H](N(C)C(C)C)C2)cs1`, with 66.8%; and `CCOC(C)C(=O)NCc1ccc(N(C)C)cc1` (centres undefined), with -25.9%; and `Cc1n[nH]c(C2CN(C(=O)c3cc4c(s3)CCC4)CCO2)n1` (centres undefined), with 0.914%.
Then `CCCN(Cc1nccn1C)C(=O)c1cc(C)nc(C)n1`, with 42.1%; and `CC1=N[C@@]2(CC[C@@H]3CN(Cc4ccccc4F)C[C@@H]32)C(=O)N1C`, with 19.8%; and `COCCN1CCC(Cc2cnc(-c3ccccc3C(=O)O)cn2)CC1`, with 53%.
In the case of `Cc1ccc(CN(CCCN2CCOCC2)Cc2cncn2C)o1` it was 30.4%.
As to `Cc1cccc(CC(=O)N2CCOCC2c2c(C)n[nH]c2C)c1` (centres undefined), the INHIBITION was 53.8%.
In the case of `Cc1ccccc1OC1CCN(CC(=O)Nc2c(C)nn(C)c2C)CC1` it was 52.5%.
With `Cn1cccc1C(=O)N1CCCCC1c1ccn2ccnc2n1` (centres undefined), the INHIBITION came to -11.7%.
Consider `Cc1nnc(N2CCCC3(CN(Cc4ccncc4)CCO3)C2)o1` (centres undefined), for which the INHIBITION is 10.1%.
Take `CCCn1nnnc1CN(CC)CC1COc2ccccc2O1` (centres undefined): the INHIBITION was determined as 45.9%.
For `COc1cc(F)ccc1N(C)Cc1ccncc1`, the INHIBITION is reported as -24.9%.
Then `CC(=O)N1CCCC(c2nc(-c3ccccc3)c[nH]2)C1` (centres undefined), with 16.6%; and `CN(Cc1cn2c(n1)CN(Cc1ccc(F)cc1)CC2)Cc1ccco1`, with 59%; and `N#Cc1cccnc1N1CCC(C2CCCCCN2C(N)=O)CC1` (centres undefined), with -5.567%.

The record behind these values is ChEMBL document CHEMBL4513216, “Probing the Open Global Health Chemical Diversity Library for Multistage-Active Starting Points for Next-Generation Antimalarials” (ACS Infect Dis, 2020).
